GIRK2 act = activators of NPY4-receptor-primed GIRK2 channels, summary, cell-based, HEK293, thallium flux; G protein-activated inward rectifier potassium channel 2 (Homo sapiens), P48051; HEK293 GIRK2/NPY4 cells, thallium flux fluorescence; activation (% efficacy), % for hits at 37.5 µM; 34,000 tested, under 10 active; AID 1259324, 2017;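 active means primary screen hit, no activity in plain HEK293 cells, and in GIRK2-only cells above 5% efficacy rising with concentration; inactive means the rest, including fluorescent compounds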;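 further: efficacy is normalized control-subtracted fluorescence 15 s after thallium addition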
Target sequence (P48051 whole entry, looked up): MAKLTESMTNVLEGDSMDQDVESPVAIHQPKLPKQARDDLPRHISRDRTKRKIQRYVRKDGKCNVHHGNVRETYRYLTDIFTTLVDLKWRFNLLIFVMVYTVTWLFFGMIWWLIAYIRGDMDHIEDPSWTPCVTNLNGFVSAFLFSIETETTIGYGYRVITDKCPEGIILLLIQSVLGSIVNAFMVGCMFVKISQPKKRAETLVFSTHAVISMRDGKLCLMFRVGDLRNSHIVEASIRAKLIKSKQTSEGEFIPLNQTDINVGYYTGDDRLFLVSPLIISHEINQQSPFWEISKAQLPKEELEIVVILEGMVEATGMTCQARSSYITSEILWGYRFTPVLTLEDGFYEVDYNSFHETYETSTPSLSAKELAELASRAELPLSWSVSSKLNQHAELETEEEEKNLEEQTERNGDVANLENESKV
AMPAR-TARP mod = modulators of GluA2-stargazin AMPA receptor complexes, primary screen, cell-based, membrane potential dye; calls only at 30 µM; Voltage-dependent calcium channel gamma-2 subunit (Mus musculus) + Glutamate receptor 2 …; HEK293 GluA2+stargazin, membrane potential dye (FDSS), glutamate EC50; hits were called plate by plate, in both directions; 40,000 compounds, 3.5% hits;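 active means any of four per-well response measures lying three or more SD from its plate-wide compound average, in either direction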
Calls only; - = inactive; . = no result given; + = active, no number. The full list was thinned out, with hits kept by preference.

SMILES	GIRK2 act	AMPAR-TARP mod
O=C(Cn1cnc(-c2cccs2)cc1=O)NCCOc1ccc(-c2ccco2)nn1	-	+
O=C(COc1ccc2ccccc2c1)N1CCOC(c2ccccc2)C1 (stereo not given)	-	.
Cc1cccc(CC(=O)Nc2ccc3c(c2)CC(=O)N3C)c1	.	-
COc1ccc(S(=O)(=O)/N=C2/C=C(Nc3cccc(C)c3)C(=O)c3ccccc32)cc1	.	+
CCOc1ccccc1NC(=O)COc1ncccn1	-	-
COc1cccc(C(CNC(=O)c2ccc([N+](=O)[O-])cc2)N2CCOCC2)c1 (stereo not given)	-	-
CCCN(CCC)C(=O)Cn1c(C2CC(=O)N(Cc3ccc(F)cc3)C2)nc2ccccc21 (stereo not given)	-	-
COCCNC(=O)NCC1(c2cccs2)CC1	-	+
Cc1c(Cl)ccc2sc(N(CCCN(C)C)C(=O)c3ccn(C)n3)nc12	-	-
Cc1cc(N2CCCCC2)nc(N2CCN(C(=O)c3ccccc3)CC2)n1	.	+
O=C(Nc1nc(-c2ccncc2)cs1)C1CCN(S(=O)(=O)c2cccs2)CC1	.	+
CC1CN(C(=O)c2cc3cccnc3n(Cc3ccccc3)c2=O)CC(C)O1 (stereo not given)	-	-
CCC(CO)NC(=O)C(=O)Nc1cc([N+](=O)[O-])ccc1C (stereo not given)	.	-
COc1cn(CC(=O)Nc2ccc3c(c2)OCO3)c(CSc2nnc(C)s2)cc1=O	-	-
C=CCN1C(=O)SC(CC(=O)Nc2ccc(Br)cc2)C1=O (stereo not given)	-	+
COc1ccc(OC)c(-c2ccc(=O)n(Cc3ccccc3)n2)c1	-	-
Cc1ccnc(C(=O)Nc2ccc(Nc3cc(N4CCOCC4)nc(C)n3)cc2)n1	-	.
CN1CCc2c(sc(NC(=O)c3ccc(Cl)cc3)c2-c2nc3ccccc3s2)C1	.	-
O=C(Nc1cccc(Cl)c1)Nc1cccc(-c2cnc3n2CCC3)c1	-	-
COc1cc(OC)c(NC(=O)NCCNc2nc(C)cc(N3CCCCC3)n2)cc1Cl	-	+
COc1cccc(C(CNC(=O)Nc2ccc(Cl)cc2)N2CCOCC2)c1 (stereo not given)	-	+
Cc1ccnc(Nc2ccc(NCCNS(=O)(=O)Cc3ccccc3)nn2)c1	-	.
COc1ccc(S(=O)(=O)/N=C2/C=C(Nc3ccc(C)cc3)C(=O)c3ccccc32)cc1	.	+
COc1ccc(C)c2sc(N(CCN3CCOCC3)C(=O)c3ccc([N+](=O)[O-])s3)nc12	.	+
Cn1nc(-c2cccc(NS(=O)(=O)c3cccc(Cl)c3)c2)ccc1=O	-	-
SMILES	GIRK2 act	AMPAR-TARP mod
COc1ccc(C(=O)C2C(=O)N(c3ccccc3)N=C2C)cc1OC (stereo not given)	-	-
O=C(CSc1ccc(NC(=O)c2ccccc2)nn1)NCc1ccc(F)cc1	-	-
O=C(COc1ccc(C(=O)c2ccccc2)cc1)NCCn1nc(-c2cccs2)ccc1=O	-	-
Cc1cc(-c2nnc(NC(=O)C3=COCCO3)o2)nn1C	-	-
COCCN=Cc1c(NCCOC)nc2ccccn2c1=O	-	+
COC(=O)CC1SC(=O)N/C1=N\NC(=O)c1ccncc1 (stereo not given)	-	.
Cc1ccc(CN2C(=O)N(c3ccc(C)c(Cl)c3)C3CS(=O)(=O)CC32)cc1 (stereo not given)	-	-
CCCn1c(C2CC(=O)N(C(C)(C)C)C2)nc2ccccc21 (stereo not given)	.	-
N#Cc1ccccc1Cn1cc(-c2nc(-c3cnccn3)no2)ccc1=O	-	+
O=C(Cn1nc(-c2ccco2)c2sc(N3CCOCC3)nc2c1=O)OCc1ccccc1	-	-
CCCS(=O)(=O)N1CCCc2ccc(NS(=O)(=O)c3cc(Cl)ccc3OC)cc21	.	-
COc1ccc(OC)c(-c2ccc(=O)n(Cc3cccc([N+](=O)[O-])c3)n2)c1	-	+
CC1(C)CC(=O)C2=C(C1)NC1=C(C(=O)c3ccccc31)C2c1cccnc1 (stereo not given)	.	-
COCc1c(C(=O)Nc2ccc(NC(C)=O)cc2)nnn1-c1cc(C)cc(C)c1	-	-
OC(COCCOc1ccc(Cl)cc1)CN1CCN(c2ccc(F)cc2)CC1 (stereo not given)	.	-
CN(C)CCNc1oc(-c2ccc(S(=O)(=O)N(C)Cc3ccccc3)cc2)nc1C#N	-	-
Cc1ccc(S(=O)(=O)NCCn2nc(C)c(Cl)c2C)cc1C	-	+
O=C(Cc1cccs1)NNC(=O)c1cccn(Cc2ccc(Cl)c(Cl)c2)c1=O	-	+
Cc1cc(C)n(-c2ccc(N3CCN(C(=O)COc4ncccn4)CC3)nn2)n1	-	.
CC(O)(CNC(=O)Nc1ccc(Cl)c(Cl)c1)c1ccc2c(c1)OCO2 (stereo not given)	-	+
CN1CCN(C(=O)C(=O)Nc2c3c(nn2-c2cccc(Cl)c2)CSC3)CC1	-	-
Cn1c(=O)c2c(nc(CN3CCOCC3)n2CC(=O)C(C)(C)C)n(C)c1=O	-	-
Cc1cc(C)cc(C(=O)N2CCN(c3nc(C)cc(N4CCCCC4)n3)CC2)c1	.	-
COc1ccc(C(=O)Nc2cc(C(=O)N3CCOCC3)cn(C)c2=O)c(OC)c1	.	-
COCCn1c(-c2ccc(F)cc2)nc2c(c(=O)c3ccccc3n2C)c1=O	.	-
